In publication PMC4336329 (PLoS ONE, 2015):
The whole screen tested about 310,000 compounds, of which about 14,000 (4.5%) showed an effect of 50% or more. Effects have a minus sign here. The full list was thinned out, with strong results kept by preference.

Molecular target: human ether-à-go-go-related gene (hERG) potassium channel (human, UniProt Q12809)
Assay: primary screen, population patch clamp on CHO cells stably expressing hERG; higher = less effect of the substance
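Also: peak tail current of the secondary pulse compared with the same well before compound.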

Sequence of human ether-à-go-go-related gene (hERG) potassium channel (Q12809 whole entry, looked up): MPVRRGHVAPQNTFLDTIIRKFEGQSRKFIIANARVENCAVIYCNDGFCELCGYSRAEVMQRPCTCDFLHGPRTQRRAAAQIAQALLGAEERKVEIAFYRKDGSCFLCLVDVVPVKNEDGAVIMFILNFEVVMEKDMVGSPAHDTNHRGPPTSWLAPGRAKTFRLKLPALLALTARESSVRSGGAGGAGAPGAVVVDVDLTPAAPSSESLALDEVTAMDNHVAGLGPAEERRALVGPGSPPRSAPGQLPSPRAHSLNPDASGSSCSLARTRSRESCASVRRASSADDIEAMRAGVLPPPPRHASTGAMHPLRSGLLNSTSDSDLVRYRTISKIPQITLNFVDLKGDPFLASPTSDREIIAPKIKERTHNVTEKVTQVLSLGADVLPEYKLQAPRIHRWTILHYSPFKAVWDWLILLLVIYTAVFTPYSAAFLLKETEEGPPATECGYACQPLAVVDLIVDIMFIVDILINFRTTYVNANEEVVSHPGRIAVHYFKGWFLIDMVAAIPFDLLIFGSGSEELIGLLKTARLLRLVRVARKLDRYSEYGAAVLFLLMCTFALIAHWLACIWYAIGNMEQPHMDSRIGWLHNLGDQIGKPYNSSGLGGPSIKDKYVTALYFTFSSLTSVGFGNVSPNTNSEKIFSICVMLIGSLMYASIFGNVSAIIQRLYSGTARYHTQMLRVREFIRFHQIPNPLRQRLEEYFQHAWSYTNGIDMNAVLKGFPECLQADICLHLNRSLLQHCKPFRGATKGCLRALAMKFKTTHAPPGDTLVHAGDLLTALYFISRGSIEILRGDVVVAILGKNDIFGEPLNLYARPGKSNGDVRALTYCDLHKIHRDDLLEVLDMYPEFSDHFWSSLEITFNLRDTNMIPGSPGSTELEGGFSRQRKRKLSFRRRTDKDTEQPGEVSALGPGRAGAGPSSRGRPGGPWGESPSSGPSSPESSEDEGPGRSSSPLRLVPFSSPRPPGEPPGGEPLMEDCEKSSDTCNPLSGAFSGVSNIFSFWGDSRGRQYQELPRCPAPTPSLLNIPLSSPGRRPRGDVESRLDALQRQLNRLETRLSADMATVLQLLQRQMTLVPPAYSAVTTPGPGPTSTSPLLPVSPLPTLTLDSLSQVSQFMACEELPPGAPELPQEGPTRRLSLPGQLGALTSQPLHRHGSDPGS

| Structure (SMILES) | hERG current change (%, negative = inhibition) at 10uM [%] |
| --- | --- |
| CC(=O)c1c(C)n(C)c2ccc(OC(=O)c3ccc([N+](=O)[O-])cc3)cc12 | 17.2 |
| COC(=O)c1ccc(COC(=O)C2CCN(S(=O)(=O)c3c(Cl)cccc3Cl)CC2)o1 | -7.62 |
| CSc1ccc(C(=O)C2CCCN(C)C2)cc1 (stereo not drawn) | -23.1 |
| O=C(Cc1ccccc1)NCc1ccc(-n2cccc2)cc1 | 29.3 |
| O=C(O)C(=O)O.OCCN1CCN(c2cc(-c3ccccc3)c3ccccc3n2)CC1 | -63.3 |
| CCOc1ccc(NC(=O)Nc2cc(-c3ccccc3)sc2C(=O)OC)cc1 | -4.41 |
| Cc1ccc(NC(=O)C(c2ccccc2)N2CCN(CC(=O)NC3CC3)CC2)cc1 (stereo not drawn) | -18.1 |
| CC(C)C(NS(=O)(=O)c1ccc2c(c1)OCCO2)C(=O)NCCc1ccccn1 (stereo not drawn) | 6.06 |
| O=C1CCC(C(=O)N2CCCC(C(=O)c3ccc4c5c(cccc35)CC4)C2)=NN1 (stereo not drawn) | -17.9 |
| Cc1cc(NC(=O)Cn2nnc(-c3ccccc3N)n2)no1 | 11.8 |
| COc1ccc(F)cc1C(=O)C1CCCN(Cc2ccc3c(c2)OCCO3)C1 (stereo not drawn) | -54.3 |
| CC(=O)c1ccc(N2CCN(C(=O)c3ccc4c(c3)OCO4)CC2)cc1 | -45.4 |
| Cc1ccc(N(CCCCN2C(=O)c3ccccc3C2=O)C(=O)c2cccc([N+](=O)[O-])c2)cc1 | -59.5 |
| O=C(c1ccc2c(c1)OCO2)N1CCc2ccccc21 | -2.34 |
| COc1cccc(CNC(=O)CCC2CCCN(Cc3cc4ccccc4o3)C2)c1 (stereo not drawn) | -75.6 |
| O=C(Nc1ccc(-c2cccc(F)c2)cc1)C1CCCN(Cc2ccccn2)C1 (stereo not drawn) | -42.3 |
| O=C(NNc1cc(Cl)cc(Cl)c1)C1CCC1 | 21.9 |
| CCc1ccc(CNC(=O)C2CCCN(c3nn4c(=O)cc(C)nc4s3)C2)cc1 (stereo not drawn) | -36.2 |
| COc1cc2c(cc1OC)C(COc1ccccc1OC)N(C(=O)c1ccco1)CC2 (stereo not drawn) | -15.6 |
| Cc1cc(/C=C2\SC(=O)N(C)C2=O)c(C)n1-c1ccc(S(N)(=O)=O)cc1 | 13.3 |
| Cc1cccc(Nc2nc(NCc3ccco3)nc(N)c2[N+](=O)[O-])c1 | 10.6 |
| N#CCCn1cc(C(=O)Nc2ccc([N+](=O)[O-])cc2)c(-c2cccs2)n1 | -59.7 |
| COC(=O)c1c(NC(=O)/C=C/c2ccco2)sc2c1CCC2 | 17.6 |

| Structure (SMILES) | hERG current change (%, negative = inhibition) at 10uM [%] |
| --- | --- |
| C(=C\c1ccccc1)/C=N/Nc1ccc2nncn2n1 | -19.7 |
| Cc1cccc(C)c1NC(=O)c1ccc(-n2cnnn2)cc1 | -44.2 |
| CC(C(=O)N=c1sc2ccccc2n1C)N1C(=O)C2CC=CCC2C1=O (stereo not drawn) | -40.2 |
| Cc1ccc(CCC(=O)Nc2ccc(Cl)cc2)o1 | 12.8 |
| Clc1ccc2c(c1)C(c1ccccc1Cl)=NCc1nnc(Br)n1-2.c1ccccc1 | -6.61 |
| Cc1cc(-c2ccc(C)c(S(=O)(=O)NCC3CCN(Cc4ccc(F)cc4)CC3)c2)on1 | -66.2 |
| CCOc1ccc(CNC(=O)c2ccc(Sc3ccc(Cl)cc3)c(NC(C)=O)c2)cc1 | -8.57 |
| O=C(Cc1ccc(F)cc1)NC1CCS(=O)(=O)C1 (stereo not drawn) | 9.36 |
| CCOCCCNC(=S)NC1CC2CCC(C1)N2Cc1ccccc1 (stereo not drawn) | -23 |
| CC1CN(c2ccc([N+](=O)[O-])cc2F)CCN1C(=O)c1ccco1 (stereo not drawn) | -62 |
| C=CCNC(=O)/C(=C/c1ccccc1OCC)NC(=O)c1ccccc1 | 2.63 |
| CCN1CCCC1CNC(=O)c1[nH]c2ccc(OC)cc2c1C (stereo not drawn) | -51.2 |
| COc1ccc(S(=O)(=O)N2CCC(NC(=O)c3ccccc3)CC2)cc1 | 17.8 |
| O=[N+]([O-])c1ccccc1S(=O)(=O)N1CCN(Cc2ccccc2)CC1 | -34.6 |
| COC(=O)C1=C(C)NC(=S)N(C(C)=O)C1c1ccccc1 (stereo not drawn) | -8.87 |
| CCOc1ccc(N(CC(=O)NCc2ccc(OC)cc2)C(=O)CCC(=O)Nc2nccs2)cc1 | 8.55 |
| CN(C)CCCN(C(=O)c1ccc2c(c1)CCCC2)c1nc2ccc(F)cc2s1.Cl | -66.9 |
| Cc1ccc(S(=O)(=O)Nc2ccc(S(=O)(=O)Nc3cc(C)nc(C)n3)cc2)cc1 | 23.3 |
| CCn1cc(C(=O)NCCCOC)c(=O)c2cc(S(=O)(=O)N(C)C3CCCCC3)ccc21 | -23 |
| O=C1CN(Cc2nc3cc(Cl)ccc3c(=O)[nH]2)CCN1 | 25.4 |
| Cc1ccc(C)c(/C=N/NC(=S)NC(C)C)c1 | 30.3 |
| Cc1ccnc(SCCn2c(N3CCN(c4ccccc4)CC3)nc3c2c(=O)[nH]c(=O)n3C)n1 | -17.3 |
| CC(c1nc2ccccc2c(=O)[nH]1)N1CCCN(S(=O)(=O)c2ccc(F)cc2)CC1 (stereo not drawn) | -59.1 |

| Structure (SMILES) | hERG current change (%, negative = inhibition) at 10uM [%] |
| --- | --- |
| CC(C)Nc1nnc(SCC(=O)Nc2ccc3c(c2)C(=O)c2ccccc2C3=O)s1 | -2.55 |
| NNC(=O)c1oc2nc(-c3ccco3)cc(-c3ccco3)c2c1N | -12.8 |
| CCc1ccc(NC(=O)COC(=O)CCc2nc3cc(S(=O)(=O)N(CC)CC)ccc3n2C)cc1 | -60 |
| Cc1cccc(-c2cc(C(=O)Nc3cccnc3)c3ccccc3n2)c1 | -21.2 |
| CCOc1cc(S(=O)(=O)NCc2ccccc2)c(OCC)cc1-n1cnnn1 | -14.3 |
| O=C(Cc1ccccc1)Nc1ccc2oc(-c3ccncc3)nc2c1 | 0.815 |
| NC(=O)COC(=O)CSc1cccc2cccc(Cl)c12 | 14.8 |
| CCCN1CCN(c2ccc(S(N)(=O)=O)cc2[N+](=O)[O-])CC1 | -31.4 |
| CC(=O)Nc1ccc(S(=O)(=O)Nc2c(NC3CCCCC3)c3ccccc3oc2=O)cc1 | 7.19 |
| CC1CC(C)CN(CCOc2ccc(Cl)cc2Cl)C1.O=C(O)C(=O)O (stereo not drawn) | -67.3 |
| CCOC(=O)c1nc2nc(C)c(Cl)c(=O)n2[nH]1 | 0.341 |
| COc1ccc(OC)c(CN2CCSCC2)c1 | 9.69 |
| CN(C)C(CNC(=O)CCCN1C(=O)c2cccc3cccc(c23)C1=O)c1ccccc1 (stereo not drawn) | -46.2 |
| CC(C)C(=O)Nc1ccc2c(c1)nc(CCN1CCCCC1)n2C | -0.778 |
| Cn1nc(-c2ccccc2F)c2cc(C(=O)N3CCN(C(=O)c4ccco4)CC3)sc21 | -57.2 |
| Cc1ccccc1NC(=O)Cc1nc(-c2ccc3ccccc3c2)cs1 | 6.09 |
| COc1ccc(C(=O)Nc2cc(Cl)ccc2Cl)c(OC)n1 | -5.79 |
| Cn1cc(CN2CCC(n3nccc3NC(=O)c3ccccc3Cl)CC2)cn1 | -32.9 |
| Cc1ccc(-n2c(CSc3nc(C)cc(C)n3)nnc2SCC(=O)N2CCCC2)cc1 | -8.81 |
| CCOc1ccc(N(CC(=O)Nc2cccnc2)S(=O)(=O)c2ccc(C)cc2)cc1 | -5.5 |
| O=C(Cc1cccc2ccccc12)Nc1ccc2c(c1)C(=O)NC2=O | 9.52 |
| C/C(=N\NC(=O)c1ccncc1)c1c(O)[nH]c(=O)[nH]c1=O | -1.22 |
| NC(=O)C1CCN(/C=C2\C(=O)NC(=O)N(Cc3ccco3)C2=O)CC1 | 6.74 |

| Structure (SMILES) | hERG current change (%, negative = inhibition) at 10uM [%] |
| --- | --- |
| CCOC(=O)c1ccc2c(c1)n(CCCS(=O)(=O)[O-])c(/C=C/c1ccc(Cl)cc1)[n+]2CC | -23.1 |
| N/C(Cc1ccc([N+](=O)[O-])cc1)=N\OC(=O)COc1ccc2ccccc2c1 | -14.4 |
| COc1cccc(C2=NNC(=NCc3ccccc3)SC2)c1 | -42.6 |
| CCN(CC)C(=O)Nc1ccc(C(=O)OC)cc1 | -1.77 |
| COc1ccc(C2=NS(=O)(=O)N(C)C(C(=O)Nc3ccc(OC)c(OC)c3)=C2)cc1 | -11.9 |
| Cc1ccc(NC(=O)c2nc[nH]c2C(=O)N2CCN(c3ccccc3)CC2)cc1 | 8.53 |
| Cc1nnc(NC2=NCCC2)o1 | 3.71 |
| O=C(NCCc1ccccn1)c1cc(-c2ccc(Cl)cc2)nc2ccccc12 | -19.6 |
| CCOc1ccc(NC(=O)C2CCCN(c3c(CC)c(C)nc4ncnn34)C2)cc1 (stereo not drawn) | -65.8 |
| COc1ccc2oc(C(=O)OCC(=O)N3CCCCC3)c(C)c2c1 | 8.71 |
| Cc1ccc(-c2[nH]ncc2C(=O)c2ccc(Br)cc2)c(O)c1 | -9.43 |
| Cn1cccc1-c1nc2ccc(NC(=O)c3cccs3)cc2[nH]1 | -53.3 |
| O=C(Nc1ccc(Cl)c(S(=O)(=O)N2CCOCC2)c1)c1cn2ccccc2n1 | 11.9 |
| Cc1ccc(/C=C2\SC(=S)N(CCCC(=O)Nc3nccs3)C2=O)cc1 | 15.7 |
| Cc1cc(C)n(-c2ccc(NC(=O)C3CCN(Cc4ccccn4)CC3)cc2)n1 | -14.5 |
| Nc1nc(CN2CCC(Cc3ccccc3)CC2)nc(Nc2ccccc2)n1 | -82 |
| CC(C)N(CCNC(=O)COc1ccc2oc3c(c2c1)CCCC3)C(C)C | -73.3 |
| O=C(O)C(=O)O.O=C(c1ccncc1)N1CCN(C2CCCCC2)CC1 | -23.4 |
| Cn1c(SCc2nc3ccccc3[nH]2)nnc1-c1cnccn1 | 10.2 |
| Cc1ccc(C(=O)NCC(=O)OCC(=O)c2ccc3c(c2)NC(=O)CO3)cc1 | -60.6 |
| CC1(C)Cc2c(sc(NC(=O)c3ccc4ncsc4c3)c2C(N)=O)C(C)(C)N1 | -30.5 |
